Assay results: PubChem BioAssay (NCI)
Compounds without any hit were thinned out: in the full panel of roughly 83,000, 20% have a hit.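 Interpretation: 100, growth as untreated; towards 0, rising growth inhibition; 0, no net growth; 0 to -100, cell death. Compounds scoring below 10 were considered active.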 Values without a mark were called inactive. Calls of active or inactive are those of the source.

test system: SK-MEL-28 melanoma; assay: NCI-60 one-dose screen, 48 h (100 = growth as untreated, 0 = no growth, -100 = all killed); details: 10 µM unless noted

SMILES | growth
CC(c1ccc(-n2cccn2)cc1)c1cnc(N2CCc3ccc(C(N)=O)cc3C2)s1 (centres undefined) | 81.8%
COc1cc2c(cc1OC)-c1ccc3cc4c(cc3c1N(CCCN1CCCCC1)C2)OCO4 | 80.4%
C[C@@H](C[C@H](CCOCc1cccnc1)c1ccccc1)c1cc2ccccc2o1 | 102%
N#Cc1c(N)n2c(nc1=Nc1ccc([N+](=O)[O-])cc1)sc1cc(Cl)ccc12 | 106%
C=C1C(=O)O[C@H]2[C@H]1CC/C(C(=O)NCCCCCCCCNC(=O)/C1=C/CC[C@@]3(C)O[C@H]3[C@H]3OC(=O)C(=C)[C@@H]3CC1)=C\CC[C@@]1(C)O[C@@H]21 | 42.3%
O=C(NCCOCCOCCOCCNC(=O)c1cc2c(o1)C(=O)c1ccccc1C2=O)NC12CC3CC(CC(C3)C1)C2 | -40.8% (active)
CCOc1ccc2nc(-c3cccc(OCC(=O)NC(C)C)c3)nc(Nc3ccc(-c4cn[nH]c4)cc3)c2c1 | -71.4% (active)
CSc1ncc(C)c(Nc2ccc(Cl)cc2)n1 | 114%
O=C1CCC(N2C(=O)c3cccc(NCCCC4CCN(CCNC(=O)c5cc6c(o5)C(=O)c5ccccc5C6=O)CC4)c3C2=O)C(=O)N1 (centres undefined) | -6.88% (active)
CCOC(=O)C1C(=O)C=C(c2cnccn2)CC1c1ccc(OC)c(OC)c1 (centres undefined) | 102%
OC(CBr)c1ccnc2ccccc12 (centres undefined) | 109%
O=C1N(c2ccccc2)C(=S)N[C@]12[C@H](c1ccccc1)C1CCCN1[C@]21C(=O)NC2C=CC(Cl)=C[C@H]21 (some centres undefined) | 117%
CC(C)n1nc(C#Cc2cccc(O)c2)c2c(N)ncnc21 | -47.5% (active)
COc1cc2c(=O)n(CCCn3ccnc3)c3c4cc5c(cc4ccc3c2cc1OC)OCO5 | 40.1%
O=C(/C=C/C12c3ccccc3C(c3ccccc31)C1C(=O)N(c3ccccc3)C(=O)C12)c1ccccc1 (centres undefined) | 2.04% (active)
O=C(CC12CC3CC(CC(C3)C1)C2)NCCOCCOCCOCCNC(=O)c1cc2c(o1)C(=O)c1ccccc1C2=O | -58.5% (active)
O=C1Nc2ccccc2/C1=N/N=C/c1ccc(OC2OC(CO)C(O)C(O)C2O)cc1 (centres undefined) | 108%
CC(=[N-])N1CCC[C@@H](Nc2c3ccccc3nc3ccccc23)C1.[Cl][Pt].[NH-]CCC[NH-] | 2.14% (active)
O=C1Nc2ccccc2/C1=N/N=C/c1c[nH]c2ccccc12 | 96.3%
CNC1(C#N)CCN(Cc2ccccc2)CC1 | 136%

SMILES | growth
COc1cc2c(cc1OC)-c1ccc3cc4c(cc3c1N(CCCn1ccnc1)C2)OCO4 | 59.2%
NC(=O)c1c(NC(=O)c2ccccn2)sc2c1CCC(=O)C2 | 39.9%
NC(N)=N/N=C/c1ccc(Br)cc1 | 58.9%
CCNCCNc1cc(C2CCCC2)c(C#N)c2nc3ccccc3n12 | -63.8% (active)
CS(=O)(=O)c1ccc(-c2[nH]c3ccc(F)cc3c2/C=N/O)cc1 | 108%
N=C(N)c1ccc(-c2ccc(-c3ccc(Cl)cc3Cl)o2)cc1 | 46%
CC(=O)C(C(C)=O)c1nc2sc3cc(Cl)ccc3n2c(=N)c1C#N | 103%
Cc1ccc(/C=C(\C#N)n2nnc3cc(Cl)c(Cl)cc32)cc1 | 41.3%
O=S(=O)(NCCNc1cc(-c2c(-c3cccc(O)c3)nc3sccn23)ccn1)c1ccc(Br)cc1 | 84.9%
COc1ccc(/C(C)=N/NS(=O)(=O)c2ccc(C)cc2)cc1OC | 123%
C=C(Cl)COC(=O)C(C)(C)O | 97.7%
CCc1c(C(=O)N[C@@H]2c3cc(Cl)ccc3CC[C@@H]2O)[nH]c(C)c1C(C)=O | 81.5%
COc1cc2nc(Nc3ccc(F)cc3)nc(N)c2cc1OC | 105%
c1ccc2c(c1)nc(-n1ccnc1)c1nc3ccccc3n12 | 82.5%
COC(=O)/C(=C\c1ccc(OC)cc1)C(=O)N1c2ccccc2Sc2ccccc21 | 50.9%
CN1CCN(c2ccc(Nc3ncc(Cl)c(NC[C@@H]4CCCO4)n3)cc2)CC1 | 50.9%
O=C(NC1CCOCC1)c1ccc2c(c1)CN(c1ncc(Cc3cccc(-n4cccn4)c3)s1)CC2 | 88.3%
[2H]c1nc(Nc2ncc(F)c(-c3cc(F)c4nc(C)n(C(C)C)c4c3)n2)c([2H])c([2H])c1CN1CCN(C([2H])([2H])C([2H])([2H])[2H])CC1 | 70.3%
COc1ccc(C2CC(c3cnccn3)=NN2)cc1OC (centres undefined) | 121%
